CRFBP-R2 block: blocks CRF-induced signaling of the CRF-BP/CRF-R2 complex. HEK293 CRF-R2/CRF-BP, CRF-induced calcium fluorescence. inhibition, % at 11.8 µM. hit rate 0.59% among 350,000;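 active = inhibition of the ligand-induced calcium signal above about 50% at the single tested concentration, limit read from the data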
RTF Ca sens act: cardiac RTF calcium sensitization; P19429+P45379; IANBD-labeled TnC RTF fluorescence at EC20 calcium; 0% EC20 calcium, 100% full calcium; activation, % at 7.2 µM; hit rate 0.24% among 340,000; AID 493008;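 active = activation above the mean over all tested compounds plus 3 SD, cut at about 30% in these data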;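 note: rise in fluorescence read as greater calcium sensitivity of cardiac thin filaments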
CRFR2-BP ag: CRF-BP/CRF-R2 complex agonism; hit rate 0.46% among 350,000; HEK293 CRF-R2/CRF-BP, calcium dye fluorescence (FLIPR); percent of saturating CRF peptide response; activation, % at 13.2 µM; AID 588473;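 active = activation of at least 50%, plus an integration ratio under a set limit after plate pattern correction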;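 note: plate controls were neutral control wells without compound for no effect and CRF at EC100 for full effect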
Myeloid diff 2: promotes myeloid progenitor differentiation | hit rate 1% among 360,000 | ER-HoxA9 myeloid progenitors, lysozyme-GFP differentiation, flow cytometry | calls only at 10 µM;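 active = normalized GFP-positive differentiation at or above the plate's own cutoff, the solvent-only control mean plus 3 SD; inconclusive = no clear call, values can overlap the other calls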;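 note: cells exposed to compound for four days before flow analysis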
RTF Ca sens inh: cardiac RTF calcium desensitization. IANBD-labeled cardiac RTF, Ca2+ fluorescence. hit rate 0.12% among 340,000. inhibition, % at 7.15 µM;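 active = inhibition above the mean inhibition of all tested compounds plus 3 SD, cut at about 17% in these data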;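 note: assay run at fixed EC70 calcium of 1.6 mM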
* hit, by the source's call; i = inactive; ? = inconclusive; nt = not tested or not shown; + = active, no number. Most compounds without a hit are left out; they make up all but 2.2% or so of the library.

SMILES	CRFBP-R2 block	RTF Ca sens act	CRFR2-BP ag	Myeloid diff 2	RTF Ca sens inh
O=C(C[C@@H]1C/C=C\CC[C@H](Cc2ccc(F)cc2)C(=O)OC[C@@H]2CCCN2C1=O)NCCO	6	6	-2	i	-12
C=CCSc1nnc(-c2cc3c(s2)-c2ccccc2CC3)o1	10	1	0	i	3
O=C(NC(Cc1ccccc1)C(=O)NCCc1ccccn1)c1ccccc1 (stereo not drawn)	0	-2	1	i	4
CC(C)Oc1cccc(C(=O)Nc2nnc([C@@H]3C[C@H](O)[C@@H](CO)O3)s2)c1	nt	nt	nt	i	nt
c1ccc(-n2c(-c3ccncc3)nnc2-c2ccco2)cc1	56*	-3	0	i	-5
COCCN=C1N[C@@H](c2ccc(Br)cc2)C(C(=O)OC)=C(C)N1Cc1ccccc1	1	-1	3	+	0
Cc1ccccc1C1NC(c2ccccc2C)C(C)C(=O)C1C (stereo not drawn)	21	5	-1	i	-2
CC(C)CC(=NNC(=O)c1ccncc1)c1cc(Cl)ccc1O	-107	5	150*	nt	-6
CCOC(=O)c1oc2ccc(S(=O)(=O)n3nc(-c4ccccc4)cc3N)cc2c1C	-5	-3	0	+	-3
N#C/C(=C/C1=C(N2CCOCC2)C(=C/c2ccccc2)/CC1)C(=O)Nc1ccccc1F	-87	12	24	+	-13
N#C/C(=C\c1ccc(F)cc1)c1nc(-c2ccco2)cs1	-9	6	4	i	-7
COc1cc(CCCN2CCNC[C@@H]2Cc2ccc(O)cc2)cc(OC)c1OC	10	-1	1	i	-3
COc1ccc(C(=S)N2CCOCC2)cc1OC(=O)c1cc(OC)c(OC)c(OC)c1	3	-2	0	+	-4
CC(C)(C)OC(=O)NC(Cc1ccccc1)C(=O)N1CCC(C(=O)NCC(=O)Nc2ccc(F)cc2)CC1 (stereo not drawn)	67*	1	7	i	-14
Cc1cc(NC(=O)CSc2nc(-c3cccs3)cc(C(F)(F)F)n2)no1	-21	8	20	+	9
O=C(Nc1ccccc1)C1Cc2c(-c3ccc(Cl)cc3)ccnc2O1 (stereo not drawn)	nt	nt	nt	i	nt
COc1ccc(C(=O)/C(C#N)=N/Nc2ccccc2[N+](=O)[O-])cc1	61*	5	23	i	4
N#CC(C#N)=C(Nc1ccc(F)cc1)SCc1cccc(F)c1	94*	4	105*	i	-5
O=C(NC(=S)NN1CCCCC1c1cccnc1)c1ccc(Cl)cc1Cl (stereo not drawn)	6	4	-4	i	0
CCOC(=O)Cn1c(=O)c(-c2ccccc2N)nc2ccccc21	9	-2	0	i	-8
CCc1cc(=O)oc2cc(OCc3ccc(C(=O)O)o3)ccc12	4	0	2	+	-12
O=C(NC1(Cc2ccccc2)CCN(Cc2ccc(-c3ccccc3)cc2)C1=O)c1ccccc1 (stereo not drawn)	-12	7	1	i	-2
CC(C)[C@H](NC(=O)N1CCn2c1nc1ccccc12)C(=O)N1CCCCC1	10	-8	-2	i	4
O=C(NNC(=S)NC1CCCCC1)c1ccccc1Br	-4	5	-1	i	-7
CCCCN(C(=O)c1cc(=O)[nH]c2ccccc12)c1c(N)n(CCCC)c(=O)[nH]c1=O	2	-1	-1	+	-10
Cc1ccc2c(cnn2C(=O)CCC(=O)N2CCCCC2)c1	71*	0	-2	i	2
Cc1cc2oc3cc(NCCC4CCCN4C)ccc3c(=O)c2cc1C (stereo not drawn)	11	4	-1	i	2
O=C(Nc1c(C(=O)Nc2cccc(F)c2)oc2ccccc12)c1ccc2c(c1)OCO2	-13	1	-1	i	4

Screening results from PubChem BioAssay.
